Source: the OligoGym collection

target: GATA4; test: pooled miR-30 sensor sort-seq; sequence = guide strand; conditions: shRNA
Also: reference of the scale not given here.

Sequence | sensor-assay potency score (higher = more potent)
TCAAACATATCGAGATTGGGGT | 0.14
TTAGCAGTCGTCTTCTTTCCAG | -0.572
TTGGGCTTCCGTTTTCTGGTTT | -0.283
TTCTGTTGTGTTGTGTTTGTTT | -0.142
TTGATGCCGTTCATCTTGTGGT | -0.805
TTAGATTTATTCAGGTTCTTGG | -0.334
TTGCTGGAAGCACCGCTGGCGG | -1.56
TTTATTTTGAGAGATGTTGGAA | 0.35
TTGTTCTGGAGTCATTACCAGG | -1.25
TTTGCTATCCTCCAAGTCCCAG | -0.913

target: GCKR; test: as above; conditions: shRNA

Sequence | sensor-assay potency score (higher = more potent)
TAGGTCGAGAGCAAGAACTCTC | -0.283
TAGCAGTCGAACAATGTTCTCA | -0.15
ATCTGCTTTGTCTAGATCCTGG | -0.482
TGTCGGAATGTTGAACTCCAGT | -1.08
TTTGGTGCTTAGCTCACGCTGG | -0.0787
TAGCTCACGCTGGAACTTCTGG | -0.719
TATCATCTGACAGTGGCTGGGG | 0.728
TTTGTCTAGATCCTGGGTCAGT | -0.835
TTCCTTCTCATGTGCAACCTGG | -0.464
TTCGCTGTAGAGTCTCTGGTAT | 0.0176
TTCTTCTCCAGACTGGTGCTGA | -0.0469
TTCTGGTTAAACATGTCACTGT | 0.368

target: GDF3; test: as above; conditions: shRNA

Sequence | sensor-assay potency score (higher = more potent)
ATTGTCATTATTGTCCTGGTAG | 0.032
TTTACGTAGCATAAGTCTCGGG | -0.227
TAGAATGACATTGTCATTATTG | -1.56
TAACAGGAAGCTGAAAGCCAAA | -1.72
TTACGTAGCATAAGTCTCGGGA | 0.238
TTCTTTGACCAGTATCTCCAGG | -0.0651
TTTACCCTAAGAACACTCCTTC | 0.541
TGAAGTGAACAGCACCTTGTGG | -0.321
ATCCTTAGCTACATCCAGCAGG | -0.935
TAATGTCGTAGAATGACATTGT | 0.288
TTTATTAAAAGATTTACCCTAA | 0.196
TTCTTGAAATTGGACTGCCTGG | -1.06

target: GEMIN6; test: as above; conditions: shRNA

Sequence | sensor-assay potency score (higher = more potent)
TAATCTTGCCATTCTAAGGGGC | 0.00534
TTATACTCATTCTTCTCACTGG | 0.394
AATAAGATCCTGAACACGCGAC | -0.339
TTCAATAAGATCCTGAACACGC | 0.147
TTTGTAAATGTAATCTTGCCAT | -0.539
TTAGGCTGTTCTTTCTCTCTTC | -0.165
